Source: PubChem BioAssay (Tox21)
Calls of active or inactive are those of the source. The call rests on the fitted dose curve; in most records, active means well fitted curve in the direction sought with a large enough effect in the repeat runs; inconclusive means weak or mixed curves; inactive means flat fitted curve, though single readings scatter.

experiment: qHTS assay to test for compound auto fluorescence at 535 nm (green) in HepG2 cells (AID 720675); conditions: green autofluorescence 485/535 nm, 1 h; series mostly up to 91.3 µM; fluorescence, % of fluorescein control: at the top concentration
On the % scale 0 is the no-effect control and ±100 the full control effect.

| SMILES | fluorescence, % of fluorescein control | outcome |
| --- | --- | --- |
| CS/C(C)=N/OC(=O)N(C)SN(C)C(=O)O/N=C(\C)SC | -0.015% (inactive) | – |
| [CH3][Sn]([CH3])([Cl])[Cl] | – | inactive |
| O=C=Nc1ccc(Cl)cc1 | 0.0068% (inactive) | – |
| CCOP(=S)(OCC)SCn1nnc2ccccc2c1=O | 0.197% (inactive) | – |
| COP(=S)(Oc1cc(Cl)c(Br)cc1Cl)c1ccccc1 (configuration not stated) | 0.0581% (inactive) | – |
| CC(C)(C)c1cc([N+](=O)[O-])cc([N+](=O)[O-])c1O | -0.328% (inactive) | – |
| CCCCC(O)(Cn1cncn1)c1ccc(Cl)cc1Cl (configuration not stated) | 0.11% (inactive) | – |
| Clc1cccc2ccccc12 | 0.0418% (inactive) | – |
| Cl/C=C\C[N+]12CN3CN(CN(C3)C1)C2 | 0.0464% (inactive) | – |
| Clc1cc(C(Cl)(Cl)Cl)cnc1Cl | 0.0185% (inactive) | – |
| O=C1C(=O)c2cccc3cccc1c23 | 0.0069% (inactive) | – |
| CC1(C)CCC(Cc2ccc(Cl)cc2)C1(O)Cn1cncn1 (configuration not stated) | 0.179% (inactive) | – |
| CO/N=C(/C(=O)OC)c1ccccc1COc1ccccc1C | 0.0017% (inactive) | – |
| O=C(NC(=O)c1c(F)cccc1F)Nc1ccc(OC(F)(F)C(F)OC(F)(F)F)c(Cl)c1 (configuration not stated) | -0.0155% [at 46 µM] (inactive) | – |
| O=C1c2ccccc2C(=O)C1C(=O)C(c1ccccc1)c1ccccc1 | -0.0508% [at 46 µM] (inactive) | – |
| O=C1CN=C(c2ccccc2)c2cc(Cl)ccc2N1CC1CC1 | – | inactive |
| OC(c1ccc(Cl)cc1)(c1ccc(Cl)cc1)c1cccnc1 | 0.0205% (inactive) | – |
| BrCC(Br)C1CCC(Br)C(Br)C1 (configuration not stated) | 0.102% (inactive) | – |
| CC(C)O.CC(C)O.OCCN(CCO)CCO.OCCN(CCO)CCO.[Ti] | -0.0651% (inactive) | – |
| Cc1c(F)c(F)c(COC(=O)C2C(/C=C(\Cl)C(F)(F)F)C2(C)C)c(F)c1F (configuration not stated) | 0.0051% (inactive) | – |
| COC(=O)C(Br)CBr (configuration not stated) | 0.001% (inactive) | – |
| CCOP(=S)(Oc1ccc([N+](=O)[O-])cc1)c1ccccc1 (configuration not stated) | -0.0242% (inactive) | – |
